HT1080NT lethal: kills 2HG-producing HT-1080-NT fibrosarcoma cells; HT-1080-NT fibrosarcoma viability, CellTiter-Glo ATP luminescence, 48 h; Potency, µM (doses to about 46.1 µM), for inactives: at the top dose activity, negative = less viability, hits mostly cytotoxic; hit rate 1.6% among 360,000; AID 686970;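 note: NT is the 2HG producing partner of a matched IDH1 knockdown line; potency is the fitted concentration of half-maximal effect; 0% = DMSO-treated cells and -100% = media-only wells without cells; nearly all actives have a fitted effect of over 55% in size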
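HT-1080-NT fibrosarcoma cells (2HG-overproducing), 750 cells/well in RPMI with 5% FBS, dosed after 2 h and incubated 48 h at 37C. CellTiter-Glo luminescence normalized to DMSO and no-cell wells; concentration-response curves fitted and classed.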
HT1080 IDH1KD tx: kills HT-1080 cells with IDH1 knockdown; AID 686971; Potency, µM (highest dose often 46.1 µM), inactives show at the highest dose activity, negative = toxicity, usual class: cytotoxic; hit rate 2% among 360,000; HT-1080 IDH1 knockdown viability, ATP luminescence, 48 h;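 note: potency is the fitted concentration of half-maximal effect; 0% = DMSO wells and -100% = cell-free medium wells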
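% activity derives from luminescence (CellTiter-Glo), normalised to DMSO and no-cell wells. HT-1080-IDH1KD cells, 750/well, had 48 h compound exposure at 37 °C.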
TDP1 cell CPT: growth inhibition of DT40 Tdp1-/-;hTDP1 cells with camptothecin (screen for TDP1 inhibitors). hit rate 12% among 420,000. chicken DT40 Tdp1-/-;hTDP1 cells + 20 nM CPT, ATP luminescence, 48 h. Potency, µM (titrated, usually from 46.2 µM), without a hit: at the top dose activity change, negative = growth inhibition, most hits filed as inhibitors; note: potency is the fitted concentration of half-maximal effect; nearly all actives have a fitted effect of over 55% in size
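Chicken DT40 Tdp1-/- cells stably complemented with human TDP1 were seeded at 400 cells/well in medium containing 20 nM camptothecin, exposed to pin-transferred compounds, and grown at 37 °C for at least 48 hr. Viability was read as ATP luminescence.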
DT40 TDP1 no CPT: qHTS for Inhibitors of human tyrosyl-DNA phosphodiesterase 1 (TDP1): qHTS in cells in absence of CPT; DT40 Tdp1-/- hTDP1 cells, no CPT, ATP luminescence, 48 h; Potency, µM (top dose mostly 46.2 µM), for the others: at the top dose activity change, negative = growth inhibition, actives largely listed as inhibitors; hit rate 15% among 420,000; AID 686978, 2013; note: potency is the fitted concentration of half-maximal effect; nearly all actives have a fitted effect of over 55% in size
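No-CPT arm: Tdp1-/-;hTDP1 DT40 cells (400/well) plus compounds, incubated ≥48 hr at 37 °C. Readout CellTiter-Glo luminescence.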
IL-1B inflam inh: inflammasome signaling inhibition, IL-1 beta readout; THP-1 LPS/ATP IL-1B secretion, AlphaLISA, 16 h; active compounds read low; hit rate 4.7% among 360,000; activity change, % at 57.5 µM; in the data active = activity change below about -50%; inconclusive = mostly about -30% to -49%
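Secreted IL-1B measured by AlphaLISA bead assay after 16 h compound exposure of THP-1 cells; compounds (final up to 57.5 uM) added 1 h before LPS (250 ng/mL) and ATP (1.25 mM) stimulation; lower signal means less secretion.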
* = called active by the depositor; u = inconclusive; x = no result shown. A selection: hits, their analogues and other compounds. The true share with any hit is near 19%. Unless noted, calls come from the whole dose curve; as a rule, active = well fitted curve in the direction sought with a large enough effect; inconclusive = small, poorly fitted or top-dose-only effect, or another doubt; inactive = no such curve, though single readings can be large; an effect the other way counts as inactive or inconclusive. Unless noted, % is set by controls: 0 for no effect and ±100 for the full control effect.

SMILES	HT1080NT lethal	HT1080 IDH1KD tx	TDP1 cell CPT	DT40 TDP1 no CPT	IL-1B inflam inh
O=C(CN1CCN(S(=O)(=O)c2cccc(F)c2)CC1)NCC1(N2CCOCC2)CCCCC1	1%	2%	-17%	0%	-16
COc1ccc(-c2nnc(NC(=O)c3ccc([N+](=O)[O-])o3)o2)c(OC)c1	-1%	-2%	u	18µM*	-19
CCOc1ccc(CCNC(=O)c2c(C)nn(-c3ccccc3)c2Cl)cc1OCC	-7%	-7%	16µM*	u	26
O=C(Cc1ccccc1)NCC(=O)N1CCN(c2ccc(F)cc2)CC1	2%	0%	-22%	u	47
COc1cc2c(cc1OC)CN(C(=O)c1ccncc1)CC2	-4%	8%	5%	6%	6
CC(C)=CCC/C(C)=C/Cc1c(O)ccc(C(=O)/C=C/c2ccc(O)cc2)c1O	u	-26%	u	21µM*	-80*
CCN(CC)S(=O)(=O)c1ccc(N2CCCC2)c(NC(=O)Cc2ccc(OC)cc2)c1	0%	14%	u	21µM*	-1
COc1ccc(NC(=O)c2cc(N3C(=O)C4C5CCC(C5)C4C3=O)ccc2Cl)c(OC)c1 (configuration not stated)	-16%	2%	u	-57%	-8
C=C1CC[C@H](O)CC1=C/C=C1\CCC[C@]2(C)[C@@H]([C@H](C)CC[C@@H](O)C(C)(C)O)CC[C@@H]12	x	x	u	24µM*	x
CC(C)c1ccc(C(=O)OCC(=O)NC2CCCC2)cc1	0%	0%	-28%	u	0
Cc1ccccc1CN1CCC(CNc2ncnc3onc(-c4ccc(Cl)cc4)c23)CC1	x	x	u	16µM*	x
C/C(=N\Nc1nccnc1Cl)c1ccc(Cl)c(Cl)c1	-1%	-8%	-5%	-2%	4
Cc1cccc(C)c1NC(=O)CN(C)C(=O)c1ccccc1Sc1ccccc1C#N	2%	1%	u	u	7
COc1cc(C)c(CN2CCC(Cc3ccccc3)CC2)cc1C	-17%	-7%	u	u	u
Cc1ccnc(NS(=O)(=O)c2ccc(NC(=O)C3C4C=CC(C4)C3C(=O)O)cc2)n1 (configuration not stated)	-1%	2%	-1%	21%	12
COC(=O)c1cc(S(=O)(=O)NCC2CCN(CCc3cccs3)CC2)c[nH]1	12%	6%	6%	16%	0
COc1cc(C(=O)NC(=S)N(C)Cc2ccccc2)cc(OC)c1OC	-4%	-2%	21µM*	8.2µM*	11
CCCCCOC(=O)Cn1c(=O)oc2ccccc21	10%	4%	-2%	-12%	4
CC(C)C1C(=O)N(Cc2cn(CCC3OCCCO3)nn2)CCS(=O)(=O)N1Cc1ccc(-c2ccc(F)nc2)cc1 (configuration not stated)	-7%	0%	u	16µM*	2
COc1ccccc1-c1c(C)nn2c(N3CCN(c4ccccc4OC)CC3)cc(C)nc12	0%	14%	u	u	-1
COc1ccc(CCNC(=O)c2cc(S(=O)(=O)N3CCC4(CC3)OCCO4)ccc2F)cc1OC	-1%	-10%	u	23µM*	-7
O=[N+]([O-])c1ccc(NN=Cc2cccc3ccccc23)nc1	2%	24%	u	u	-25
COc1ccc(S(=O)(=O)N(C)C[C@H]2Oc3ccc(NC(=O)C4CC4)cc3C(=O)N([C@H](C)CO)C[C@@H]2C)cc1	13%	14%	u	u	-3
CCN(CC)CCNC(=O)c1ccc2c(=O)n3nc(Nc4ccccc4)sc3nc2c1	x	x	5.8µM*	4.6µM*	x
O=C(Nc1cccc(S(=O)(=O)N2CCOCC2)c1)c1cc2ccccc2o1	-3%	-9%	-23%	-27%	-11
SMILES	HT1080NT lethal	HT1080 IDH1KD tx	TDP1 cell CPT	DT40 TDP1 no CPT	IL-1B inflam inh
COc1cccc(-c2cc(C(=O)N/N=C/c3ccco3)c3ccccc3n2)c1	-13%	0%	u	0.92µM*	-24
O=C(C[n+]1ccc2ccccc2c1)c1cccc2ccccc12	u	u	13µM*	8.2µM*	u
CC(=O)c1cccc(S(=O)(=O)N2CCC(C(=O)NC3CCCC3)CC2)c1	-3%	-1%	-4%	-10%	29
Cc1ccc(C)c(NS(=O)(=O)c2ccc(OCC(=O)NCc3ccco3)cc2)c1	6%	12%	u	23µM*	9
Cc1ccc(OCC(=O)Nc2ccccc2C(=O)OCc2cc(=O)n3nc(C4CC4)sc3n2)cc1	x	x	7.3µM*	10µM*	x
COc1c(-c2ccccc2)oc2c(ccc3occc32)c1=O	-4%	-8%	-18%	u	0
CCCCC(O)(c1ccc(OC)cc1)C(CN1CCOCC1)c1ccccc1 (configuration not stated)	u	u	18µM*	23µM*	u
CSCC[C@H](C=O)NC(=O)[C@H](CC(C)C)NC(=O)[C@H](CC(C)C)NC(C)=O	x	x	19µM*	15µM*	x
CC(C)(C)c1ccc(C(=O)Nc2ccc(Cl)cc2)cc1	14%	0%	-12%	-6%	-18
Cc1ccc(S(=O)(=O)N2CCCC(C(=O)NCc3ccccc3F)C2)cc1 (configuration not stated)	18%	14%	-14%	-29%	9
CCC(C(=O)NCCCN(CC)CC)n1ncn2c(cc3occc32)c1=O (configuration not stated)	x	x	11%	-3%	x
N#Cc1ccc(S(=O)(=O)N2CCCCC2c2cc(C(=O)NCc3cccnc3)no2)cc1 (configuration not stated)	3%	3%	u	u	-2
c1ccc(C2Nc3ccccc3-c3nc4ccccc4n32)cc1 (configuration not stated)	1%	-5%	u	u	u
O=C(Nc1cccc(C(F)(F)F)c1)c1ccc(F)c(S(=O)(=O)N2CCc3ccccc3C2)c1	x	x	15µM*	13µM*	x
COC(=O)CC1(C(=O)OC)Oc2ccc(Br)cc2C(=O)N1c1ccc(Br)cc1Cl (configuration not stated)	15µM*	15µM*	5.8µM*	4.1µM*	-28
CCOC(=O)N1CCN(CC(O)COc2ccccc2C(C)(C)C)CC1 (configuration not stated)	-4%	-4%	u	18µM*	1
CN(C)c1ccc(-c2nc(NCCc3cnc[nH]3)c3ccccc3n2)cc1	x	x	13µM*	u	x
CCn1c(=O)cc(SCC(=O)Nc2ccc(C)cn2)c2ccccc21	7%	8%	u	29µM*	u
NS(=O)(=O)c1ccc(CCNC(=O)CCc2nc3ccccc3s2)cc1	5%	16%	15%	-7%	13
